Bioassay records from PubChem.
HT1080NT lethal: qHTS for induction of synthetic lethality in tumor cells producing 2HG: qHTS for the HT-1080-NT fibrosarcoma cell line. 1.6% of 360,000 active. Potency, µM (top dose mostly 46.1 µM), hits mostly cytotoxic. HT-1080-NT fibrosarcoma viability, CellTiter-Glo ATP luminescence, 48 h. AID 686970, 2013;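 further: NT is the 2HG producing partner of a matched IDH1 knockdown line; nearly all actives have a fitted effect of over 55% in size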
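HT-1080-NT fibrosarcoma cells (2HG-overproducing), 750 cells/well in RPMI with 5% FBS, dosed after 2 h and incubated 48 h at 37C. CellTiter-Glo luminescence normalized to DMSO and no-cell wells; concentration-response curves fitted and classed.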
HT1080 IDH1KD tx: qHTS for induction of synthetic lethality in tumor cells producing 2HG: qHTS for the HT-1080-IDH1KD cell line; HT-1080 IDH1 knockdown viability, ATP luminescence, 48 h; AID 686971, 2013; 2% of 360,000 active; Potency, µM (series often up to 46.1 µM), usual class: cytotoxic
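Knockdown cells (IDH1KD HT-1080) received compounds 2 h after plating at 750 cells/well and were kept 48 h at 37 °C in 5% FBS RPMI. A CellTiter-Glo luminescence read gave % activity for curve fitting.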
TDP1 cell noCPT: qHTS for Inhibitors of human tyrosyl-DNA phosphodiesterase 1 (TDP1): qHTS in cells in absence of CPT. DT40 Tdp1-/- hTDP1 cells, no CPT, ATP luminescence, 48 h. AID 686978, 2013. Potency, µM (highest dose often 46.2 µM), hits mostly inhibitors. 15% of 420,000 active; further: nearly all actives have a fitted effect of over 55% in size
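Growth of hTDP1-complemented DT40 Tdp1-knockout cells is measured by ATP luminescence after at least 48 hr compound exposure at 37 °C, with DMSO substituting for the 20 nM CPT used in the parallel screen.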
IL-1B inflam inh: qHTS for Inhibitors of Inflammasome Signaling: IL-1-beta AlphaLISA Primary Screen | 4.7% of 360,000 active | THP-1 LPS/ATP IL-1B secretion, AlphaLISA, 16 h; stronger effect = lower value | activity change, % at 57.5 µM; in the data active means activity change below about -50%; inconclusive means mostly about -30% to -49%
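THP-1 cells pretreated 1 hr with compounds (up to 57.5 uM final), then stimulated with LPS (250 ng/mL final) plus ATP (1.25 mM final); secreted IL-1B measured by AlphaLISA after 16 hr, decreased signal indicating inhibition.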
DT40 TDP1 CPT: qHTS for Inhibitors of human tyrosyl-DNA phosphodiesterase 1 (TDP1): qHTS in cells in presence of CPT; 12% of 420,000 active; chicken DT40 Tdp1-/-;hTDP1 cells + 20 nM CPT, ATP luminescence, 48 h; Potency, µM (titrated, usually from 46.2 µM), hits mostly inhibitors; AID 686979, 2013; further: nearly all actives have a fitted effect of over 55% in size
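Chicken DT40 Tdp1-/- cells complemented with human TDP1, 400 cells/well, exposed to compounds plus 20 nM camptothecin for at least 48 h at 37 C; viability read as ATP content by CellTiter-Glo luminescence.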
Each line names hits and unclear results; the compound was inactive in the other large screens. Sampled rows, rich in hits. Any-hit rate of the full collection: about 19%. Unless noted, the call rests on the fitted dose curve; in most records, active means well fitted curve in the direction sought with a large enough effect; inconclusive means small, poorly fitted or top-dose-only effect, or another doubt; inactive means no such curve, though single readings can be large; an effect the other way counts as inactive or inconclusive.

CCCOc1ccc(NC(=O)CC2C(=O)N(CC)C(=S)N2CCCN2CCN(Cc3ccccc3)CC2)cc1 (centres undefined)	HT1080NT lethal 16.4µM, HT1080 IDH1KD tx 16.4µM, TDP1 cell noCPT 14.6µM, IL-1B inflam inh -99.9, DT40 TDP1 CPT 14.6µM
Cc1ccc(OCc2nnc(SCc3nc4ccccc4[nH]3)n2Cc2ccco2)cc1	TDP1 cell noCPT 18µM, DT40 TDP1 CPT 15µM
CCOc1ccc(CC(=O)Nc2ccc(NC(=O)c3ccco3)cc2)cc1OCC	HT1080 IDH1KD tx 12µM, IL-1B inflam inh inconclusive, DT40 TDP1 CPT inconclusive
Cc1cccc(NC(=O)c2c(NC(=O)c3cccs3)sc3c2CCC(C)C3)c1 (centres undefined)	TDP1 cell noCPT 10.3µM, DT40 TDP1 CPT 23.1µM (no result: HT1080NT lethal, HT1080 IDH1KD tx, IL-1B inflam inh)
COc1cccc(NC(=O)CSc2cc(C)[nH]c(=O)n2)c1	none (no result: HT1080NT lethal, HT1080 IDH1KD tx, IL-1B inflam inh)
O=C(Cn1cc(COc2ccc3ccc(=O)oc3c2)nn1)c1ccc(O)cc1	none
COc1ccccc1NC(=O)Nc1cc(NC(=O)Nc2ccccc2OC)c(C)nc1C	HT1080NT lethal 16µM, HT1080 IDH1KD tx 16µM, TDP1 cell noCPT inconclusive, DT40 TDP1 CPT inconclusive
COc1ccc(NC(=O)CC(C(=O)O)C(C)c2ccccc2)cc1 (centres undefined)	none
Cc1c(C)n(C)c2ccc(C(=O)NCCc3ccco3)cc12	TDP1 cell noCPT 16.4µM, IL-1B inflam inh inconclusive, DT40 TDP1 CPT inconclusive
CCc1cccc(C)c1NC(=O)c1cc(CN2CCCC2)on1	none (no result: HT1080NT lethal, HT1080 IDH1KD tx, IL-1B inflam inh)
CCOC(=O)c1ccc(-c2ccc(N3C(c4ccsc4)=Cc4ccc(F)cc4C3c3c[nH]c4ccc(C#N)cc34)cc2)cc1F (centres undefined)	TDP1 cell noCPT inconclusive
COCCn1c(C)cc(C(=O)COc2ccc(N(C)S(=O)(=O)c3ccc(C)cc3)cc2)c1C	TDP1 cell noCPT inconclusive, DT40 TDP1 CPT 18.4µM
CCN(CC)C(=O)Cn1c(=O)n(CCCCCC(=O)NCc2ccccc2)c(=O)c2sccc21	none (no result: HT1080NT lethal, HT1080 IDH1KD tx, IL-1B inflam inh)
Cc1ccc(F)cc1-c1nc(NC(C)C)nc2cc(-c3ccccc3)sc12	HT1080 IDH1KD tx inconclusive, TDP1 cell noCPT 18µM, IL-1B inflam inh inconclusive, DT40 TDP1 CPT inconclusive
COc1ccc(Cl)cc1NC(=O)C1CSC(c2ccncc2)=N1 (centres undefined)	TDP1 cell noCPT inconclusive, DT40 TDP1 CPT 20.6µM
CC(=O)c1cccc(Nc2cc(C)nc3ccccc23)c1	DT40 TDP1 CPT inconclusive
Cc1ccc(S(=O)(=O)N2CC=C(c3c(C)n(C)c4ccccc34)CC2)cc1	TDP1 cell noCPT 16µM, DT40 TDP1 CPT inconclusive
CCCCN1C(N)=NC[C@@H]1CCCCN	none
c1ccc(-c2nc3ccccn3c2NC2CCCC2)nc1	HT1080NT lethal inconclusive, HT1080 IDH1KD tx inconclusive, TDP1 cell noCPT 16.4µM, DT40 TDP1 CPT inconclusive
CCn1cc(CNC(=O)c2cc(COc3ccc(F)cc3Cl)on2)cn1	HT1080NT lethal inconclusive, TDP1 cell noCPT 5.8µM, DT40 TDP1 CPT 21µM
Cc1ccc(NC(=O)CN(C)S(=O)(=O)c2ccc3nc(C)sc3c2)c(C)c1	none (no result: HT1080NT lethal, HT1080 IDH1KD tx, IL-1B inflam inh)
CCCN(CCC)CCCNC(=O)C1CCCN(Cc2nc(-c3ccc(Cl)cc3)oc2C)C1 (centres undefined)	TDP1 cell noCPT 9.2µM, DT40 TDP1 CPT 12µM (no result: HT1080NT lethal, HT1080 IDH1KD tx, IL-1B inflam inh)
O=C1NN(c2ccccc2)C(=O)/C1=C/c1ccc(-c2ccc(Cl)c(C(=O)O)c2)o1	none
COC(=O)[C@@]12C[C@@H](CC(=O)NCC34CC5CC(CC(C5)C3)C4)C(=O)N(Cc3ccccc3)C1=CCC(C)(C)C2	HT1080NT lethal inconclusive, HT1080 IDH1KD tx inconclusive, TDP1 cell noCPT 21µM, DT40 TDP1 CPT inconclusive
CC(C)(C)NC(=O)C(c1ccc(O)cc1)N(C(=O)Cn1nnc(-c2ccc(F)cc2)n1)c1ccccc1F (centres undefined)	TDP1 cell noCPT 16µM, IL-1B inflam inh inconclusive, DT40 TDP1 CPT inconclusive
Nc1c(C(=O)N2CCOCC2)sc2nc3c(cc12)CCCC3	HT1080NT lethal inconclusive, HT1080 IDH1KD tx inconclusive, TDP1 cell noCPT inconclusive
O=C(CN1C(=O)S/C(=C\c2ccc(C(=O)O)cc2)C1=O)Nc1ccccc1	none
O=C(NCC1CCCN1S(=O)(=O)c1cccs1)c1cccc(F)c1 (centres undefined)	TDP1 cell noCPT 18.4µM, DT40 TDP1 CPT 16.4µM
COC(=O)c1ccc(N2NC(=O)/C(=C/c3cc(OC)c(OC)c(OC)c3)C2=O)cc1	none
